Screening results (PubChem)
Hits are enriched below; roughly 2.1% of the tested compounds scored in any of these assays.
Casp6 inh: human caspase-6 inhibitors, primary screen, biochemical, VEID-R110 fluorescence, single point, set 2. P55212. purified caspase-6, Z-VEID-R110 cleavage fluorescence. inhibition, % at 12.5 µM. 350,000 tested, 0.53% active. AID 686996, 2013;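 active = mean inhibition across replicates at least about 35%, with every replicate also reaching that limit, limit read from the data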;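 also: 0% = median of neutral control wells and 100% = no fluorescence left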
Target sequence (P55212 24-179 limits assumed): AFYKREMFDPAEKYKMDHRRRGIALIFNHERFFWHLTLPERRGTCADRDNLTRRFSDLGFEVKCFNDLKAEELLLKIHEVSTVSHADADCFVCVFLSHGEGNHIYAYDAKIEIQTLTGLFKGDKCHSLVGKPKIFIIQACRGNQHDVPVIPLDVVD
Target sequence (P55212 194-293 limits assumed): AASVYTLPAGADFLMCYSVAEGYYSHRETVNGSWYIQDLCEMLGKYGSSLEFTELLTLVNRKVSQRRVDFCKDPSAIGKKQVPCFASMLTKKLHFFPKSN
PfHsp90 yeast 2: growth inhibition of PfHsp90-expressing yeast, primary screen, antimalarial PfHsp90 inhibitor project, S. cerevisiae, BacTiter-Glo luminescence, single point, set 2; BacTiter-Glo ATP, 48 h; yeast lacking PDR1 and PDR3 efflux regulators; inhibition, % at 9.4 µM; 310,000 tested, 0.32% active; AID 504621, 2011;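 active = every replicate shows inhibition above about 80%, whatever the replicate mean, limit read from the data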;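 also: 0% = DMSO neutral controls and 100% = 20 µM radicicol positive controls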
SIRT5 inh: SIRT5 desuccinylase inhibitors, primary screen, biochemical, fluorescence imaging, single point, set 5. inhibition, % at 15 µM. AID 652115, 2013. Purified SirT5, succinyl-peptide AMC, trypsin-coupled fluorescence. 330,000 tested, 1.1% active; in the data active = inhibition above about 15%
Target sequence (Q9NXA8 whole entry, looked up): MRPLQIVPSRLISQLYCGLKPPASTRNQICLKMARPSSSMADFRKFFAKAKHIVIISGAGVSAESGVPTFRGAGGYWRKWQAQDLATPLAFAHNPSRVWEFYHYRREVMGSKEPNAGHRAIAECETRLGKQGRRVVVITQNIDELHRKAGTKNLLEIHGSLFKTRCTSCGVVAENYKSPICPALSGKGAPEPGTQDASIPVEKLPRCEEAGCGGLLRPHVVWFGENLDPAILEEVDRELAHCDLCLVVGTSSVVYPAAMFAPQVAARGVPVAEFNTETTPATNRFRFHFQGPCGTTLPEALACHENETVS
ARNT TACC3 PPI: disruptors of ARNT/TACC3 protein interaction, primary screen, biochemical, AlphaScreen, single concentration. Transforming acidic coiled-coil-containing protein 3 (Homo sapiens), Q9Y6A5. AlphaScreen His-ARNT PAS-B/GST-TACC3 binding, luminescence; TACC3 fragment carries E629A point mutation. inhibition, % at 9.99 µM. 390,000 tested, 0.66% active. AID 623870, 2012;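 active = mean inhibition of replicates at least 50% and at least half of replicates each reaching 50%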;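 also: 0% = complete ARNT plus TACC3 wells and 100% = ARNT alone without TACC3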
NSD2 HMT inh: NSD2 histone methyltransferase inhibitors, primary screen, biochemical, AlphaScreen, single concentration, set 2. Histone-lysine N-methyltransferase NSD2 (Homo sapiens), O96028. NSD2 peptide methylation, 120 min. inhibition, % at 12.5 µM. 310,000 tested, 0.54% active; in the data active = inhibition above about 50%
CASP1 counter: human caspase-1 inhibitors, dose response, selectivity assay for caspase-6 inhibitor project, biochemical, Z-YVAD-R110 fluorescence, cherry-pick, set 2. shares compounds with Casp6 inh. purified caspase-1, Z-YVAD-R110 cleavage fluorescence. activity change, negative = inhibition, % at 35 µM. 100 tested, under 10 active;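 active = compounds lowering fluorescence whose fitted half-maximal concentration is no more than twice their top tested dose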
AlphaScreen art: AlphaScreen signal interference with preloaded methylated product, dose response, artefact control for NSD2 inhibitor project, biochemical, cherry-picked samples | AlphaScreen artifact counterscreen, preloaded methylated H4 peptide | shares compounds with NSD2 HMT inh | 1,500 tested, 9.4% active | AC35, µM (series often up to 10 µM), for the others: top-dose activity change, negative = signal loss; call rule not given here
* hit, by the source's call; . = not tested or not shown.

SMILES	Casp6 inh	PfHsp90 yeast 2	SIRT5 inh	ARNT TACC3 PPI	NSD2 HMT inh	AlphaScreen art	others
C[C@@H](O)C#Cc1ccc([C@@H]2[C@H](CO)N3CCCCN(CC4CC4)C[C@@H]23)cc1	-2	.	4	0	.	.
O=C(c1cc(-c2ccc(Cl)c(Cl)c2)on1)N1CCCCCC1	-2	2	0	-4	81*	-2%
COc1cc(NCCCCC(C)N)c2nccc(C)c2c1 (stereo unspecified)	93*	.	.	.	129*	-11%	CASP1 counter=-5
Cc1cccnc1NC(=O)CSc1ncnc2sc(C)c(C)c12	0	10	-1	-7	-5	.
O=C(Nc1cc(F)ccc1F)N1CCN(c2ccnc3cc(Cl)ccc23)CC1	-1	-8	0	16	61*	0%
CCOc1cc(/C=N/NC(=O)c2cccnc2)ccc1O	1	-3	2	8	-3	.
Cc1cccc2c(=O)c(C(=O)NCc3ccc(F)cc3)c[nH]c12	0	-3	1	7	57*	-6%
CCOCCCNC1=C(Cl)C(=O)c2ccccc2C1=O	8	107*	6	22	81*	-14%
Cc1cc(C=O)c(C)n1-c1ccc(Cl)c(C(=O)O)c1	54*	-13	7	.	167*	-8%	CASP1 counter=3
COCC(=O)N1[C@H](CO)[C@H](c2ccccc2)C12CN(C(=O)NC1CCCC1)C2	2	.	5	.	.	.
Cc1onc(-c2ccccc2)c1-c1csc(N/N=C/c2ccccc2Cl)n1	1	-8	-4	-3	1	.
CCCC(=O)N1CC2(CN(C(=O)C3CCC3)C2)c2c(n(C)c3cc(OC)ccc23)[C@H]1CO	-1	.	-4	.	.	.
Cc1noc(C)c1NC(=O)Nc1ccc2c(c1)C(=O)N(C)[C@@H]1CC[C@@H](CC(=O)N(C)C)O[C@H]1CO2	2	.	6	7	.	.
COc1ccc(CN(C)C[C@H]2OCCCC[C@@H](C)Oc3ccc(N(C)C)cc3C(=O)N([C@@H](C)CO)C[C@@H]2C)cc1	-5	.	0	0	.	.
Cc1cccc(NC(=O)CNC(=O)c2cccc(-n3cccc3)c2)c1C	83*	-3	-2	-3	2	.	CASP1 counter=0
O=c1c2ccccc2nc2c3ccccc3c(NCc3cccnc3)nn12	-1	-17	3	-6	-2	.
Cc1oc2c(cc(NS(=O)(=O)c3ccc(C(C)C)cc3)c3ccccc32)c1C(=O)O	39*	-8	3	3	20	.	CASP1 counter=12
Cc1ccccc1-c1noc(C23CC4CC(CC(C4)C2)C3)n1	.	-9	.	-4	63*	6%
Cc1noc(C)c1S(=O)(=O)N(C)C[C@H]1OCCCC[C@@H](C)Oc2ccc(NC(=O)Nc3ccc(C(F)(F)F)cc3)cc2C(=O)N([C@@H](C)CO)C[C@@H]1C	3	.	1	16	.	.
CCO/C=C/C(=O)N(C)CCC#N	.	10	.	6	125*	-7%
O=C(C[C@@H]1C=C[C@@H](NC(=O)CCN2CCCCC2)[C@H](CO)O1)NCc1ccc(Cl)c(Cl)c1	-5	.	10	10	.	.
CN1CCOc2cc(S(=O)(=O)Nc3ccc(F)cc3)ccc21	.	-8	.	-3	4	.
O=C(C[C@@H]1C[C@@H]2c3cc(NC(=O)Nc4ccccc4F)ccc3O[C@@H]2[C@@H](CO)O1)NC1CCCCC1	-2	.	.	-7	.	.
C[C@@H]1CCCCO[C@H](CN(C)C(=O)Nc2ccc3c(c2)OCO3)[C@H](C)CN([C@@H](C)CO)C(=O)c2cc(NC(=O)C3CCCCC3)ccc2O1	3	.	5	33	.	.
NS(=O)(=O)c1ccc(N/N=C/c2ccc(O)c(O)c2O)c([N+](=O)[O-])c1	68*	4	16*	-4	73*	-10%
SMILES	Casp6 inh	PfHsp90 yeast 2	SIRT5 inh	ARNT TACC3 PPI	NSD2 HMT inh	AlphaScreen art	others
CC1=NN(c2ccccc2)C(=O)C1C=Nc1ccccc1O (stereo unspecified)	-2	-7	-3	33	3	.
O=C(COC(=O)c1ccccc1)Nc1ncc([N+](=O)[O-])s1	84*	.	21*	16	83*	.	CASP1 counter=-7
N#Cc1cccc(-c2ccc3c(c2)[C@H]2[C@H](CCN2C(=O)c2ccncc2)[C@H](CO)N3)c1	.	.	.	-12	.	.
CC(C)=CCC1=C(OCC(=O)O)C(=O)c2ccccc2C1=O	.	-9	1	-78	127*	-2%
Cc1c(NC(=O)C(C)OC(=O)c2ccc([N+](=O)[O-])s2)c(=O)n(-c2ccccc2)n1C (stereo unspecified)	94*	-6	-3	0	115*	-2%	CASP1 counter=4
CC(=O)Oc1ccc(N2C(=O)C3C4C=CC(CO)(O4)C3C2=O)cc1 (stereo unspecified)	.	-78	.	0	-1	.
Cn1c(=O)c2c(-c3ccccc3)n(-c3ccc(N)cc3)cc2n(C)c1=O	83*	.	0	.	.	.	CASP1 counter=-1
O=C(Nc1nc2ccccc2s1)c1cnccn1	.	36	.	13	-1	.
COc1ccc(NS(=O)(=O)c2ccc3c(c2)[C@H]2C=CC[C@H]2[C@@H](c2ccc(C(=O)O)cc2)N3)cc1	53*	-26	44*	16	55*	-11%	CASP1 counter=3
O=c1[nH]c(NCCO)c(N=Cc2ccccc2)c(=O)[nH]1	-1	1	-13	-1	104*	3%
c1ccc(-c2nnc(-c3ccccc3)nn2)cc1	0	.	4	.	0	.
Cc1cc(C)n(-c2nc(NCC(C)O)c3c4c(sc3n2)COC(C)(C)C4)n1 (stereo unspecified)	.	-1	.	9	81*	-7%
C=CCN1C=C2C(=O)C(C)(OC(=O)CCC(=O)OC)C(=O)C=C2C=C1C1CC1 (stereo unspecified)	17	.	.	3	.	.
Cc1ccccc1N(C(=O)c1snc(C(N)=O)c1N)C(C)C(=O)NC1CCCCC1 (stereo unspecified)	1	-7	-4	-6	78*	2%
O=C(O)CN1C(=O)/C(=C/c2ccc(SCc3ccccc3)o2)SC1=S	52*	-6	6	-10	54*	-6%
CC(CN1CCN(C)CC1)OC(=O)c1ccccc1Cl (stereo unspecified)	.	0	.	-8	3	.
C[C@H](CO)N1C[C@H](C)[C@H](CN(C)C(=O)c2ccccc2F)Oc2ncc(-c3ccccc3)cc2C1=O	3	.	0	3	.	.
